Common to all, as to set-up: scale not given: direction of the effect not stated beside the values
The target of experiment [1] is Protein translocase subunit SecA (Escherichia coli (strain K12)) (UniProt P10408). The experiment is described as follows: Assay to Identify E. coli SecA ATPase Inhibitors. The class given is functional. The note with it: 30 µM.
The target of experiment [2] is T1, Ubiquitin-activating enzyme e1, putative (Leishmania donovani (strain BPK282A1)) (UniProt E9BSI1).
T1 sequence (whole entry): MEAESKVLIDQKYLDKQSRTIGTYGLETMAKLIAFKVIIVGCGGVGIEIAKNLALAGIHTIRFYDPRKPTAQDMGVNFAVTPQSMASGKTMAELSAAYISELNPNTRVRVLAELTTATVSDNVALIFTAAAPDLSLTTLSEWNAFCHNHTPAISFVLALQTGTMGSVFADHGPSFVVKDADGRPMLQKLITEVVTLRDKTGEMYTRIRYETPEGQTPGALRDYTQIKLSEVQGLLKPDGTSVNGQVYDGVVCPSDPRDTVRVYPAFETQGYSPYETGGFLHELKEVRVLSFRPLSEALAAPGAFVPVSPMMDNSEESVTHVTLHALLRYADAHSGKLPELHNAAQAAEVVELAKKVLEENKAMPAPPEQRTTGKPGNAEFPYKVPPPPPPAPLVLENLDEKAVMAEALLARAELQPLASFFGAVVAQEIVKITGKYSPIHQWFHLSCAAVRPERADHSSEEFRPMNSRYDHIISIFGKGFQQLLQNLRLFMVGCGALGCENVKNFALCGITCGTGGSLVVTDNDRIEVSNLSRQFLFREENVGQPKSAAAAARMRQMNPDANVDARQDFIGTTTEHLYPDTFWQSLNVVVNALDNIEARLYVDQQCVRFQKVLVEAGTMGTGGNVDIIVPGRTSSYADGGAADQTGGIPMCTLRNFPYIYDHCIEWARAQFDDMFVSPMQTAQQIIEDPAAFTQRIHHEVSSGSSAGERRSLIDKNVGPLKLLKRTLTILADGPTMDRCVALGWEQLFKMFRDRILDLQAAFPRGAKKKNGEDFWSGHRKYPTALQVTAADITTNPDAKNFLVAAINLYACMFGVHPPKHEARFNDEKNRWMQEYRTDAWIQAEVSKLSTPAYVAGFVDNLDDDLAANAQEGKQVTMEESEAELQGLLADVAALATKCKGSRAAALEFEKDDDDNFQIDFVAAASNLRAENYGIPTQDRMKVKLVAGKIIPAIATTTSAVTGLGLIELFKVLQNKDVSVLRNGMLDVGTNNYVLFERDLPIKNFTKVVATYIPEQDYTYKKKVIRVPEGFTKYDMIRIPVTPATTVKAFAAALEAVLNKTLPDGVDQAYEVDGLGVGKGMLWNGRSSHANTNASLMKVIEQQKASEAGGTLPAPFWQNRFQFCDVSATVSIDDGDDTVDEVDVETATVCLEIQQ
The experiment is described as follows: Leishmania donovani Ubiquitin Activating Enzyme (LdE1). Format: functional. The note with it: 30 µM.

Experiment [3] addresses Sialic acid-binding Ig-like lectin 9 (Homo sapiens) (UniProt Q9Y336). The experiment is described as follows: Hs-Siglec9 ALPHAscreen SOP 20170721. Particulars: 10 µM.
Experiment [4] concerns Trypanosoma cruzi. As to the kind of experiment: Trypanosoma cruzi phosphomannomutase and mannose-1-phosphate guanylyltransferase assay. Format: functional. Particulars: 10 µM.
The target of experiment [5] is T2, Arginase-2, mitochondrial (Homo sapiens) (UniProt P78540).
T2 sequence (whole entry): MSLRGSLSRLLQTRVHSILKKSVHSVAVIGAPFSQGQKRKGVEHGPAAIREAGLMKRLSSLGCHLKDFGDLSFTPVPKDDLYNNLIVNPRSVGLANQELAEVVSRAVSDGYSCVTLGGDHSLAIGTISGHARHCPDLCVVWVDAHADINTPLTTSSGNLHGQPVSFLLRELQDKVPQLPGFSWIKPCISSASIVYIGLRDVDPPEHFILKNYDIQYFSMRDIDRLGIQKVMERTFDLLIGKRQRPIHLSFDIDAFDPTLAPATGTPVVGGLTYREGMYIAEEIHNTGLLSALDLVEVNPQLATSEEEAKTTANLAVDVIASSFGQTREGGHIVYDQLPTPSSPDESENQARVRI
As to the kind of experiment: in vitro enzyme assay to detect the production of urea directly proportional to the activity of Arginase II. Note: in the data most compounds retested in dose-response had high values. Format: functional. Particulars: 33.3 µM.

Experiment [6] deals with T3, Proteasome subunit beta (Trypanosoma cruzi) (UniProt O96673).
T3 sequence (whole entry): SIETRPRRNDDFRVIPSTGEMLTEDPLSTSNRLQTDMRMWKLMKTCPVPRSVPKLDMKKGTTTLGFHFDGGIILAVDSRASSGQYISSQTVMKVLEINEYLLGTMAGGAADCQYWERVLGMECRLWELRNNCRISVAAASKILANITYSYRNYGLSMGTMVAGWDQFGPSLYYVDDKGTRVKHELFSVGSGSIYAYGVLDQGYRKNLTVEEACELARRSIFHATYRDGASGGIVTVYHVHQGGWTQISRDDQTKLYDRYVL
The experiment is described as follows: Trypanosoma cruzi proteasome chymotrypsin-like activity (TcProtChymo) assay. Note: in the data most compounds retested in dose-response had high values. Particulars: 9.37 µM. Format: functional.

For experiment [7], the species on record is Homo sapiens. The experiment is described as follows: To identify inhibition of the IFN signalling (Jak-Stat) pathway via expression of an eGFP reporter gene under the control of an IFN-stimulated response element (ISRE) containing MxA promoter. Format: functional. The note with it: 30 µM.
Experiment [8] concerns the target T4, Tyrosyl-tRNA synthetase, putative (Trypanosoma cruzi (strain CL Brener)) (UniProt Q4DSP6).
T4 sequence (whole entry): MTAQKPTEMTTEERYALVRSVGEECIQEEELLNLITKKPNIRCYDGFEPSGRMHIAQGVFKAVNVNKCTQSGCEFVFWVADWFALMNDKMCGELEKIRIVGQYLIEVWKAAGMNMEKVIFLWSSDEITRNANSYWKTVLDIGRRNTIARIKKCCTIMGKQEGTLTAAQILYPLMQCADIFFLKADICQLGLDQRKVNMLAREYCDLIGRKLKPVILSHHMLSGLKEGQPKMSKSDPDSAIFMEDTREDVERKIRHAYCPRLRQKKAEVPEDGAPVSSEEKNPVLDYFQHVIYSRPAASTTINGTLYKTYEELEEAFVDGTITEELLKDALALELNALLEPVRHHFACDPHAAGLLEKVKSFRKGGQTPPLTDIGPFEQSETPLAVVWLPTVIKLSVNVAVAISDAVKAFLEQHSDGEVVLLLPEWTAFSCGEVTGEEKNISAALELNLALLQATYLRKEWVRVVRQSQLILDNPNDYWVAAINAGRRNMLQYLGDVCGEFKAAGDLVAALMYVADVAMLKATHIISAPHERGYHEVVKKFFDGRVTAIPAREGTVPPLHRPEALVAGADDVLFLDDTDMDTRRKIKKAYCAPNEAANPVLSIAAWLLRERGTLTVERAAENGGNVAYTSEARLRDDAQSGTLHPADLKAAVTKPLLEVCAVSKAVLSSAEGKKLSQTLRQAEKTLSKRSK
As to the kind of experiment: Trypanosoma cruzi tyrosyl tRNA synthetase (TcYRS) _High Tyrosine SOP. Note: in the data most compounds retested in dose-response had high values. The class given is functional. The note with it: 30 µM.

The target of experiment [9] is T4, Tyrosyl-tRNA synthetase, putative (Trypanosoma cruzi (strain CL Brener)). The experiment is described as follows: Trypanosoma cruzi tyrosyl tRNA synthetase (TcYRS) SOP. Particulars: 30 µM. Format: functional.
Experiment [10] has as its target Chromo domain-containing protein 1 (Saccharomyces cerevisiae (strain ATCC 204508 / S288c) (Baker's yeast)) (UniProt P32657). The experiment is described as follows: ScCHD-1 Enzyme Inhibition Assay. Note: in the data most compounds retested in dose-response had high values. Format: functional. Particulars: 30 µM.

Molecules are shown by their SMILES. For some of these results: Potency and affinity values are given separately.

Chromo domain-containing protein 1 (Saccharomyces cerevisiae (strain ATCC 204508 / S288c) (Baker's yeast)), sequence (P32657 whole entry, the tested form may be a part): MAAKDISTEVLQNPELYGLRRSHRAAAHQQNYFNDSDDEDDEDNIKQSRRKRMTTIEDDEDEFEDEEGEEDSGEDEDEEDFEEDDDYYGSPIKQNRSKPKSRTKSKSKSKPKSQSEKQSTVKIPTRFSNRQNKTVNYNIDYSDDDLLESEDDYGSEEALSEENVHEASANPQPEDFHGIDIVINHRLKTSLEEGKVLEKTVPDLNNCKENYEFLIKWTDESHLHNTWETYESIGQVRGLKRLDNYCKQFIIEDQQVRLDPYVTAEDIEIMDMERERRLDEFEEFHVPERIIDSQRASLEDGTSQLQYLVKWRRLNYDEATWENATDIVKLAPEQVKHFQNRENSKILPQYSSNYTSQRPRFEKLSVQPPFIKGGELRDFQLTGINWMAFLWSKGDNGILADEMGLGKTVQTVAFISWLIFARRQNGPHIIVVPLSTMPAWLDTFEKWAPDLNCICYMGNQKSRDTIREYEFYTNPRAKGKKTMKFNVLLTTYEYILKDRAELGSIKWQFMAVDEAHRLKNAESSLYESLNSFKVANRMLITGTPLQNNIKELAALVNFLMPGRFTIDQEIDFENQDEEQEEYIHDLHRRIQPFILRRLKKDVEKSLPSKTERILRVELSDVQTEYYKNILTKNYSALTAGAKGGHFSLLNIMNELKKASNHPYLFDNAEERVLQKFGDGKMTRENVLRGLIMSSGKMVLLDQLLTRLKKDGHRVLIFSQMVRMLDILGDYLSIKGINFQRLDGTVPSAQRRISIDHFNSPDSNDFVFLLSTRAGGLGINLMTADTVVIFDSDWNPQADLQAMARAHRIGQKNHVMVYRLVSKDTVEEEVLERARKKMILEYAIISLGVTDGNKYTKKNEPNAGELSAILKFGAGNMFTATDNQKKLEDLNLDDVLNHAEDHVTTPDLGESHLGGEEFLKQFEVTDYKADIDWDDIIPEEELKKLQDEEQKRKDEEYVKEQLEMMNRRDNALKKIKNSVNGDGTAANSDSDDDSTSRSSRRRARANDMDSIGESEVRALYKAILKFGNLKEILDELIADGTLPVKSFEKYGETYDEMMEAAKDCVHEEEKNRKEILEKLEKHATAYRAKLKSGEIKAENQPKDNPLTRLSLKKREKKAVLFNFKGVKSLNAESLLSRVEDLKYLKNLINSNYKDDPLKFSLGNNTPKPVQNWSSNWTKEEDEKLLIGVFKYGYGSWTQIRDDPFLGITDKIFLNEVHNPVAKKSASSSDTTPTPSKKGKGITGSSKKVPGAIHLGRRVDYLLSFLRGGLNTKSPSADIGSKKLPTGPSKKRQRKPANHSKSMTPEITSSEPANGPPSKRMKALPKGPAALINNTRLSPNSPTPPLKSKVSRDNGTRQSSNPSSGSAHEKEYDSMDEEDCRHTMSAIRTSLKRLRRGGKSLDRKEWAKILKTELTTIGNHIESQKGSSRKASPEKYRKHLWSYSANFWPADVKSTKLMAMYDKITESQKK
Protein translocase subunit SecA (Escherichia coli (strain K12)), sequence (P10408 whole entry): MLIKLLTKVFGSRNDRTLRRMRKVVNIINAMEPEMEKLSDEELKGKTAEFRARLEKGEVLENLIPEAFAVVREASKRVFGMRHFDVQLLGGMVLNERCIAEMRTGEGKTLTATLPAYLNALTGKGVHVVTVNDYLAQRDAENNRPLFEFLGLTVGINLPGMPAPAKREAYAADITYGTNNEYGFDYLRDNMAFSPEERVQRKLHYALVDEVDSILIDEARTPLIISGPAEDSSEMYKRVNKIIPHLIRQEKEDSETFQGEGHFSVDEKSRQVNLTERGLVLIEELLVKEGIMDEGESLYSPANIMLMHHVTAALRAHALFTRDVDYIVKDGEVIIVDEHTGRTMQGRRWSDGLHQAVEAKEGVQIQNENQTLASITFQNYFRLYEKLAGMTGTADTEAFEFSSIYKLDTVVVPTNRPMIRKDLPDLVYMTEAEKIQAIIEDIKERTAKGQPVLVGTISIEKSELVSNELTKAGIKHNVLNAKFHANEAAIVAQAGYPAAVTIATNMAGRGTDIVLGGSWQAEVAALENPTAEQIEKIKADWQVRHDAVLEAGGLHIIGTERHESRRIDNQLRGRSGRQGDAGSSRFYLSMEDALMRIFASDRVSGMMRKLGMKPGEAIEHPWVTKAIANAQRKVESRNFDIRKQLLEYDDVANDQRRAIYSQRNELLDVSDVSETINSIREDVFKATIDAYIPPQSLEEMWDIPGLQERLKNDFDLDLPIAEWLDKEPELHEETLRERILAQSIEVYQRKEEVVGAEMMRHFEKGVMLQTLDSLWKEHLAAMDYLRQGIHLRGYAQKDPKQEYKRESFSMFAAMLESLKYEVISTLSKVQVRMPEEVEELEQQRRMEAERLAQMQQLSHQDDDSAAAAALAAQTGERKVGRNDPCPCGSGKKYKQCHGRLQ
Sialic acid-binding Ig-like lectin 9 (Homo sapiens), sequence (Q9Y336 whole entry): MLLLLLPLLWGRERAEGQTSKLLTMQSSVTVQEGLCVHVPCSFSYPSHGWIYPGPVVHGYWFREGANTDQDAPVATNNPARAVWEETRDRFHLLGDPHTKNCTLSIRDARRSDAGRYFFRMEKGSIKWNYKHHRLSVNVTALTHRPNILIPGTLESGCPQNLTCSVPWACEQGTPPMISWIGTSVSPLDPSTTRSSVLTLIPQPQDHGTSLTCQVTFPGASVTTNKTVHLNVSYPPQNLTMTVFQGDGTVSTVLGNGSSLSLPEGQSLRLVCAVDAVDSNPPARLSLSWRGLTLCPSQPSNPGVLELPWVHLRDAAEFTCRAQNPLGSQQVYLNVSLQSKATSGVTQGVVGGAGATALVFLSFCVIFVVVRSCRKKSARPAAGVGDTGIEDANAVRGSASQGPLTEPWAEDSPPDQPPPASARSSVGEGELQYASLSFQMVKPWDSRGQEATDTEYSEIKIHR

`CN1CCN(C[C@@H]2CN(C(=O)c3ccccc3C#N)C[C@@H]2CO)CC1`: the Percent Effect in experiment [1] is -3.4%; in [2] it was 10.8%; in experiment [3], 10.3%; in experiment [4], 7.86%; in experiment [5] it was 0.35%; in experiment [6] it was 3.42%. Also, the Percent Effect amounted to 7.14% in experiment [7], 4.79% in [8], 9.76% in experiment [9] and 0.408% in [10].
Turning to `Cc1ccc(CNC(=O)CN2CCCC(Cn3cncn3)C2)s1` (stereo not given), the Percent Effect in [1] was 0.165%; in [2] it was 21.3%; in experiment [3], -6.68%; in experiment [4], 3.61%; in [5], 3.99%; in experiment [6] it was 22.3%. Also, the Percent Effect is -8.31% in [7], 4.74% in experiment [8], 12.8% in experiment [9] and -11.2% in [10].
Turning to `CC(NC(=O)N1CCN(CCc2ccccc2)CC1)c1nncn1C` (stereo not given), the Percent Effect was -5.57% in experiment [1]; 5.33% in experiment [2]; 0.0136% in [3]; 3.41% in experiment [4]; 0.444% in experiment [5]; 7.55% in experiment [6]. In addition, the Percent Effect was 13.6% in experiment [7], 2.63% in experiment [8], -20.5% in [9] and -8.2% in experiment [10].
For `COCCN1CCN(Cc2cccc(C(=O)N(C)C)c2)CC1C` (stereo not given), the Percent Effect in [1] was -1.22%; in [2], 18.7%; in experiment [3] it was -4.75%; in [4], -1.61%; in experiment [5] it was 2.66%; in experiment [6], 7.72%. Moreover, the Percent Effect is 6.69% in experiment [7], 3.68% in experiment [8], 7.69% in experiment [9] and -8.7% in [10].
`CC(c1nc(C2CC2)no1)N1CCN(Cc2cccc(C#N)c2)CC1` (stereo not given): the Percent Effect in experiment [1] is -5.05%; in experiment [2] it was 15.4%; in [3], -15.7%; in [4] it was 5.35%; in experiment [5], -4.1%; in experiment [6] it was 10.5%. The Percent Effect in experiment [7] was 3.36%; in experiment [8], 3.35%; in [9], 20.5%; in experiment [10], -0.399%.
Regarding `Cc1cnn(C(C)C2CC2)c1NC(=O)c1ccncc1` (stereo not given), the Percent Effect was -9.84% in experiment [1]; -5.41% in experiment [2]; -2.58% in experiment [3]; -1.26% in experiment [4]; 1.75% in experiment [5]; 5.82% in experiment [6]. For the same compound, the Percent Effect in experiment [7] is -1.9%; in experiment [8], -1.6%; in [9], 0%; in [10] it was -0.204%.
For `CN(C)S(=O)(=O)N1CC[C@]2(C[C@H](Oc3cccnc3)CO2)C1`, the Percent Effect in [1] was -2.88%; in [2] it was 14.3%; in experiment [3] it was -1.9%; in experiment [4], 1.66%; in [5] it was 8.91%; in experiment [6] it was 23.7%. Also, the Percent Effect in experiment [7] is 1.15%; in experiment [8], 11.1%; in experiment [9] it was 15.4%; in experiment [10], -4.29%.
As to `COC(=O)CC(c1cnn(C)c1)c1oc(C)cc(=O)c1O` (stereo not given), the Percent Effect was -7.67% in experiment [1]; 0% in [2]; 0.282% in experiment [3]; -5.33% in experiment [4]; -3.85% in experiment [5]; 6.85% in experiment [6]. The Percent Effect in experiment [7] is 8.46%; in experiment [8], 0.532%; in [9], 0%; in [10], -1.21%.
In the case of `Cc1cnn(CC2CCCCN2Cc2cc(C)on2)c1` (stereo not given), the Percent Effect in experiment [1] was -1.2%; in experiment [2], 10.3%; in experiment [3] it was 3.02%; in experiment [4] it was -0.282%; in experiment [5], -0.82%; in [6], 1.45%. In addition, the Percent Effect in [7] was 8.23%; in experiment [8], 1.44%; in [9] it was 10.8%; in [10] it was -2.89%.
For `Cc1occc1C(=O)NCc1ccc(N2CCCC(C(N)=O)C2)cc1` (stereo not given), the Percent Effect in [1] was -2.46%; in [2] it was 8%; in [3] it was -3.46%; in [4] it was -3.61%; in experiment [5], 10.6%; in [6], 13%. The Percent Effect in [7] was 16.5%; in experiment [8] it was 2.63%; in experiment [9], 7.69%; in [10] it was -9.94%.
As for `COc1ncc(CN2CC[C@@](C)(O)[C@H](Oc3cccc(F)c3)C2)cn1`, the Percent Effect was -2.75% in [1]; 9.33% in [2]; -0.132% in [3]; -2.76% in experiment [4]; -1.33% in experiment [5]; 6.73% in [6]. The Percent Effect is 8.72% in [7], 4.23% in [8], 10% in experiment [9] and -23.1% in experiment [10].
In the case of `Cn1cnc2c1CCN(Cc1ccc(C(=O)N3CCCC3)cc1)C2`, the Percent Effect in experiment [1] was -2.26%; in experiment [2], 15.4%; in [3] it was -9.12%; in experiment [4], 1.97%; in experiment [5], 4.51%; in experiment [6], 11%. Also, the Percent Effect in experiment [7] is 9.66%; in [8], 3.35%; in experiment [9] it was 20.5%; in [10], -0.499%.
For `CCOCC1CN(Cc2cnn(C)c2)Cc2ncn(CC3CC3)c21` (stereo not given), the Percent Effect in experiment [1] was -6.63%; in experiment [2], -1.3%; in experiment [3] it was 9.29%; in experiment [4], -1.66%; in [5] it was -3.64%; in experiment [6] it was 2.21%. Moreover, the Percent Effect in experiment [7] was 10.9%; in [8], 1.58%; in [9] it was -5.13%; in experiment [10], 0.231%.

The values are drawn from ChEMBL document CHEMBL3988442, “University of Dundee, Small-Polar-MMV Screening Library” (2021).
